Experimental data: publication PMC5540273 (PLoS ONE, 2017)

Test system: T1, JNK1
T1 construct: gene MAPK8
Conditions: concentration: 1 μM,replicates: in singlicate; n = 1
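Also: KINOMEscan kinase panel screen.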

SMILES | %Inh
Cn1ccc2ncnc(Oc3ccc(NC(=O)Nc4cnn(C(C)(C)C)c4)c(Cl)c3)c21 | 2%
COc1cc2ncn(-c3cc(OCC4CCCCC4)c(C(N)=O)s3)c2cc1OC [GSK204559] | 20%
COc1cccc(CNC(=O)NC2CCN(c3ccnc(Nc4cc(OC)c(OC)c(OC)c4)n3)C2)c1 (stereo not shown) [GSK1379765] | 29%
Cn1ccc2ncnc(Oc3ccc(NC(=O)Nc4cccc(C(F)(F)F)c4)c(F)c3)c21 | 11%
CNC(=O)c1ccccc1Nc1nc(Nc2cccc(CS(C)(=O)=O)c2)ncc1C.O=CO [GSK1520489] | 99.9%
C[C@@H](Oc1cc(-n2cnc3cc(-c4cnn(C)c4)ccc32)sc1C(N)=O)c1ccccc1Cl [GSK580432] | 0%
COc1cc(Nc2nccc(N3CCC(NC(=O)c4cccc(C#N)c4)C3)n2)cc(OC)c1OC (stereo not shown) [GSK1379751] | 30%
Cc1ccn2nc(-c3ccc(F)cc3)c(-c3ccncc3)c2c1.Cl [GW457859] | 43%
CN1CCN(CCNc2nc3cc(Oc4ccc(NC(=O)Nc5cc(C(F)(F)F)ccc5F)cc4)ccc3[nH]2)CC1.Cl.Cl [GW768504] | 0%
NC(=O)c1ccc(-c2cc3ncnc(SCC(=O)O)c3s2)cc1 | 22%
CC(=O)c1c(-c2ccncc2)[nH]c(-c2ccncc2)c1C [GW493036] | 25%
O=C(Nc1cccc(C(F)(F)F)c1)c1cccc(Oc2ccc3nccn3n2)c1 | 21%
CC(=O)Nc1nc2cnc(Nc3cc(NC(=O)c4cccc(CC(C)(C)C#N)c4)ccc3C)nc2s1 | 33%
